From PubChem BioAssay AID1347172 (National Center for Advancing Translational Sciences (NCATS), 2019)
Results filed as inconclusive are left out. A number with no mark means an inactive call. Activity calls are given as the source filed them. Calls follow the shape of the dose curve; as a rule, active = well fitted inhibition curve with a large enough effect; inconclusive = small, poorly fitted or top-dose-only effect; inactive = flat fitted curve, though single readings scatter.

experiment: Secondary qRT-PCR qHTS assay for selected Zika virus inhibitors; conditions: Vero cells ZIKV infection, NS5 RNA qRT-PCR, 24 h; series mostly up to 32.6 µM; activity change, negative = inhibition: at the top concentration
From the text: Assay Submitters (PI): Avindra Nath, Ph.D., National Institute of Neurological Disorders and Stroke (NINDS), Bethesda, MD Radhakrishnan Padmanabhan, Ph.D., Georgetown University (GU), Washington D.C. Zika Virus causes congenital defects, including microcephaly and is associated with Guillain-Barre syndrome, eningoencephalitis and myelitis in infected adult. […] Using a target-based approach, we hope to establish a screening paradigm to uncover novel, cell-active NS2B-NS3 protease (Zika Virus) specific inhibitors from NCATS' collection of small molecules using qHTS. […] Four assay panel was created to identify potential Zika Virus inhibitors. Namely, (1) GU unlinked NS2B-NS3 AMC tagged protease qHTS, (2) GU unlinked NS2B-NS3 Rhodamine tagged protease qHTS, (3) NINDS linked NS2B-NS3 AMC tagged protease qHTS, (4) NINDS linked NS2B-NS3 Rhodamine tagged protease qHTS. Inhibitors of the Zika virus primary screens are confirmed using qRT-PCR secondary assays, qRT-PCR mCherry orthogonal assay, and qRT-PCR viability counterscreen. Early Translation Branch (ETB) National Center for Advancing Translational Sciences (NCATS), Rockville, MD National Institute of Health (NIH), Bethesda, Maryland
384-well ZIKV qRT-PCR Assay: Vero cells were treated with the indicated compounds at different concentrations, infected with ZIKV (MOI=1) and incubated at 37 degrees C for 3 hours to permit virus invasion. After 3 hr, supernatant was removed, and cells were washed once to remove extracellular virus. After a further 21 hr incubation, infected cells were washed three times with cold PBS (4 degrees C). Plates were then process using the TaqmanGene Expression Cells-to-Ct Kit (ThermoFisher Scientific) following the manufactures protocol. Primers directed to the NS5 sequence (F-[…]; R-GCTCGGCCAATCAGTTCA) along with Taqman probe (FAM-[…]-BHQ; Biosearch Technologies) were used to quantify drug inhibition of viral load. Reactions were run at initial 95 degrees C for 10 min, then 40 cycles of 95 degrees C for 20 sec and 60 degrees C for 40 sec using a LightCycler 480 (Roche). Relative viral copy numbers were generated by normalizing to cells treated with vehicle.

Compound | Potency | activity change, negative = inhibition
O=C(O)Cc1cccc(OCCCN(Cc2cccc(C(F)(F)F)c2Cl)CC(c2ccccc2)c2ccccc2)c1 | 14.1 µM (active) | –
Cc1nc(C2CCCCC2)c(-c2ccc(S(N)(=O)=O)c(F)c2)o1 | – | -1.51%
CC(C)=CCc1c2c(c3occ(-c4ccc(O)c(O)c4)c(=O)c3c1O)C=CC(C)(C)O2 | 4.47 µM (active) | –
CC1(C)CC[C@]2(C(=O)O)CC[C@]3(C)C(=CCC4[C@@]5(C)C[C@@H](O)[C@H](O)C(C)(C)C5CC[C@]43C)C2C1 (stereo not given in full) | – | -5.81% [at 16.3 µM]
Cc1cc(C(C#N)c2ccc(Cl)cc2)c(Cl)cc1NC(=O)c1cc(I)cc(I)c1O (stereo not given) | 22.4 µM (active) | –
C=C1c2cccc(O)c2C(O)=C2C(=O)[C@]3(O)C(O)=C(C(N)=O)C(=O)[C@@H](N(C)C)[C@@H]3[C@@H](O)[C@H]12 | inactive | –
Cc1ccc([C@@H]2CC=C(C(=O)O)[C@H](c3ccc(C(C)(C)C)cc3)N2S(=O)(=O)c2ccc(C)cc2)cc1 | – | -24.8%
O=C(O)CC1CCC(c2ccc(-c3ccc(Nc4ccc(C(F)(F)F)nc4)cn3)cc2)CC1 (stereo not given) | – | 1.2%
C/C(=C\c1ccc(C(=O)O)cc1)c1ccc2c(c1)C(C)(C)CCC2(C)C | 12.6 µM (active) | –
CC1=C(C(=O)OCc2ccccc2)C(c2ccc(-c3ccccc3)cc2)NC(=O)N1CCCCCC(=O)O (stereo not given) | – | -14%
CC(C)C[C@H](C(=O)O)c1cc(-c2ccc(C(F)(F)F)cc2)cc(-c2ccc(C(F)(F)F)cc2)c1 | 12.6 µM (active) | –
CC1CCN(C(c2ccc(F)cc2)c2ccc(C(C)C(=O)O)cc2-c2ccc(C(F)(F)F)cc2)CC1 (stereo not given) | 14.1 µM (active) | –
CC1(C)CCC(C)(C)c2cc3c(cc21)Sc1ccccc1N=C3c1ccc(C(=O)O)cc1 | – | -2.06%
CC(Oc1ccccc1)C(=O)Nc1ccc(C(=O)OCc2cc(=O)n3nc(C4CC4)sc3n2)cc1 (stereo not given) | – | 4.47%
Cc1ccc2[nH]c(=O)c(C3=NN(C(=O)CCC(=O)O)C(c4ccc(Br)cc4)C3)c(-c3ccccc3)c2c1 (stereo not given) | – | 6.96%
CCCCCCCOc1cc2c(cc1/C(C)=C/c1ccc(C(=O)O)cc1)C(C)(C)CCS2(=O)=O | 14.1 µM (active) | –
CC(C)(O)c1ccccc1CC[C@@H](SCC1(CC(=O)O)CC1)c1cccc(/C=C/c2ccc3ccc(Cl)cc3n2)c1 | – | 2.54%
CC(C)c1cccc2c(-c3ccccc3)cc(-c3ccc(-c4ccc(C(=O)O)cc4)[nH]3)nc12 | 10 µM (active) | –
CC[C@H](C)[C@H]1O[C@]2(CC[C@@H]1C)C[C@@H]1C[C@@H](C/C=C(\C)[C@@H](O[C@H]3C[C@H](OC)[C@@H](O[C@H]4C[C@H](OC)[C@@H](O)[C@H](C)O4)[C@H](C)O3)[C@@H](C)/C=C/C=C3\CO[C@@H]4[C@H](O)C(C)=C[C@@H](C(=O)O1)[C@]34O)O2 | 3.98 µM (active) | –
COc1cc(C(=O)NS(=O)(=O)c2ccccc2C)ccc1Cc1cn(C)c2ccc(NC(=O)OC3CCCC3)cc12 | – | 0.303%

Compound | Potency | activity change, negative = inhibition
CCOc1ccc(-c2cc(NC(=O)c3c(F)cccc3F)c(C(=O)O)s2)cc1 | – | -11.2%
CC(C)c1cc(C(C)C)c(CC(=O)NS(=O)(=O)Oc2c(C(C)C)cccc2C(C)C)c(C(C)C)c1 | 10 µM (active) | –
O=C(N/N=C/c1ccc(O)c(O)c1)c1cc2ccccc2cc1O | – | -17.4%
CN(Cc1ccc(C(=O)O)cc1)c1ccc(OCc2c(-c3c(Cl)cccc3Cl)noc2C2CC2)nc1C(F)(F)F | 14.1 µM (active) | –
O=C(O)c1cccc(-c2ccc(-c3cn(C(=O)N4CCCCC4Cc4ccccc4)nn3)cc2)c1 (stereo not given) | – | -2.59%
CCc1oc2ccccc2c1C(=O)c1cc(Br)c(O)c(Br)c1 | – | -19.8%
CC(C)c1onc(-c2c(Cl)cccc2Cl)c1COc1ccc(/C=C/c2cccc(C(=O)O)c2)c(Cl)c1 | 11.2 µM (active) | –
O=C(O)/C=C/c1ccc(-c2ccc(O)c(C34CC5CC(CC(C5)C3)C4)c2)cc1 | 10 µM (active) | –
O=C(O)c1ccc(-n2nc(-c3ccccc3O)nc2-c2ccccc2O)cc1 | – | 15.9%
CC(=O)OC12CC(C)C(OC(=O)c3ccccc3)C1/C=C(/C)C(OC(=O)c1ccccc1)CC(=O)C(C)(C)/C=C/C(C)C2=O (stereo not given) | – | -8.12% [at 10.8 µM]
Oc1c(Cl)cc(Cl)c(Cl)c1Cc1c(O)c(Cl)cc(Cl)c1Cl | 35.5 µM (active) | –
CCOC(=O)c1ccc(N2C(=O)c3n[nH]c(-c4cccs4)c3C2c2ccc(C(C)(C)C)cc2)cc1 (stereo not given) | 3.55 µM (active) | –
COc1c(C)c2c(c(O)c1C/C=C(\C)CCC(=O)O)C(=O)OC2 | – | -10.2%
N#CC1C(=O)Nc2scc(-c3ccc(-c4ccccc4O)cc3)c2C1=O (stereo not given) | – | -0.434%
O=C(O)c1c(Sc2ccccc2)c2cc(Cl)ccc2n1Cc1ccc(Cl)cc1 | – | -24.4%
CCOC(=O)c1ccc(NC(=O)CSc2nc(-c3ccc(F)cc3)cc(C(F)(F)F)c2C#N)cc1 | – | -18.9%
O=C(O)C1(Cc2cccc(Nc3nccs3)n2)CCC(Oc2cccc(Cl)c2F)CC1 (stereo not given) | – | -14.6%
CN(C)[C@@H]1C(=O)C(C(N)=O)=C(O)[C@@]2(O)C(=O)C3=C(O)c4c(O)ccc(Cl)c4[C@@H](O)[C@H]3C[C@@H]12 | – | -4.42%
Cc1ccn(-c2ccc(-c3ncco3)cc2)c(=O)c1-c1ccc2nc(N)ncc2c1 | – | -6.39%
CCOc1c2c(c(OCC)c3ccccc13)C(=O)N(c1ccc(CC(=O)NS(=O)(=O)c3ccccc3)cc1)C2 | – | 10.7%
